From PubChem BioAssay (NCATS) come the findings set out here.

The structures appear in SMILES notation. Records with an inconclusive call do not appear. Calls of active or inactive are those of the source. Calls follow the shape of the dose curve; as a rule, active = well fitted cell-killing curve with a large enough effect; inconclusive = small, poorly fitted or top-dose-only effect; inactive = flat fitted curve, though single readings scatter.

The assay can be described thus: HepG2 cells viability qHTS for Zika virus inhibitors (AID 1347168). The following applies: Zika counter-screen; series mostly up to 45.9 µM. An excerpt:
Avindra Nath, Ph.D., National Institute of Neurological Disorders and Stroke (NINDS), Bethesda, MD
Radhakrishnan Padmanabhan, Ph.D., Georgetown University (GU), Washington D.C.
Zika Virus causes congenital defects, including microcephaly and is associated with Guillain-Barre syndrome, eningoencephalitis and myelitis in infected adult. […] Using a target-based approach, we hope to establish a screening paradigm to uncover novel, cell-active NS2B-NS3 protease (Zika Virus) specific inhibitors from NCATS' collection of small molecules using qHTS.
Four assay panel was created to identify potential Zika Virus inhibitors. Namely, (1) GU unlinked NS2B-NS3 AMC tagged protease qHTS, (2) GU unlinked NS2B-NS3 Rhodamine tagged protease qHTS, (3) NINDS linked NS2B-NS3 AMC tagged protease qHTS, (4) NINDS linked NS2B-NS3 Rhodamine tagged protease qHTS. Identified inhibitors were screened against the Vero and HepG2 cell viability assays using CellTiter Glo to exclude cytotoxic compounds.
Early Translation Branch (ETB)
National Center for Advancing Translational Sciences (NCATS), Rockville, MD
National Institute of Health (NIH), Bethesda, Maryland
Vero and HepG2 Cell Viability Assay:
Vero and HepG2 cell cytotoxicity were determined using a luminescent readout with CellTiter Glo reagent (Promega, Madison, WI), which is based on measuring the ATP content within cells. Briefly, 4 microL of Vero or HepG2 cells at 2.5 x 10^5 cells/mL in DMEM containing 4% FBS were dispensed into 1536-well solid bottom tissue treated white plate using a Multidrop Combi dispenser (Thermo Scientific). Plates were incubated at 37 degrees C, 95% humidity, and 5% CO2 overnight to allow for cell attachment. Compounds were dissolved in DMSO at different concentrations and transferred via pintool (Wako Automation), for a final concentration of 0.029 µM - 57 microM. Plates were again incubated for 24 to 48 hours, followed by a 2 microL addition of CellTiter Glo. Finally, plates were incubated for 30 minutes at 37 degrees C and 5% CO2 before being read on a ViewLux (Perkin Elmer) for luminescence.
Background: Quantitative high-throughput screening tests each substance at several concentrations.
As to `COc1ccc(-c2ccc3c(N4CCOCC4)nc(N4C[C@@H](C)O[C@@H](C)C4)nc3n2)cc1CO`, the molecule was called inactive.

For `CC(C)(Sc1ccc(CCN(CCCCC2CCCCC2)C(=O)NC2CCCCC2)cc1)C(=O)O`, the molecule was classed as inactive.

As for `Cn1cnc([N+](=O)[O-])c1Sc1ncnc2nc[nH]c12`, the outcome was inactive. On to `Cc1[nH]c(=O)c(C#N)cc1-c1ccc2nccn2c1`, for which the result was inactive. As for `CCn1cc(C(=O)O)c(=O)c2cc(F)c(N3CCNC(C)C3)c(F)c21` (stereo not given), the entry is “inactive”; as for `Cc1[nH]c(=O)c(C#N)cc1-c1ccncc1`, “inactive”. The value for `CCN(CC)CCCC(C)Nc1ccnc2cc(Cl)ccc12` (stereo not given) was “inactive”. As for `CCCCNc1cc(C(=O)O)cc(S(N)(=O)=O)c1Oc1ccccc1`, the entry is “inactive”. As to `O=C(C1CC1)N1CC[C@@H](Cn2c(-c3ccc(-c4ccc5occc5c4)cc3)nc3cnccc32)C1`, the result was inactive. As for `CC(C)c1onc(-c2c(Cl)cccc2Cl)c1COc1ccc(/C=C/c2cccc(C(=O)O)c2)c(Cl)c1`, the entry is “inactive”. The value for `COc1ccccc1-c1cccc(-c2c(O)c3cc(C#N)c(Cl)cc3[nH]c2=O)c1` was “inactive”; that for `Cc1cc(SCc2sc(-c3ccc(C(F)(F)F)cc3)nc2C)ccc1OCC(=O)O` was “inactive”. For `COCC(=O)NCC=Cc1ccc2ncnc(Nc3ccc(Oc4ccc(C)nc4)c(C)c3)c2c1`, the molecule was classed as inactive. Take `O=c1n(CCCN2CCN(c3cccc(Cl)c3)CC2)nc2ccccn12`: the molecule was classed as inactive. `CCCc1nc2c(C)cc(-c3nc4ccccc4n3C)cc2n1Cc1ccc(-c2ccccc2C(=O)O)cc1`: the molecule was classed as inactive.
